Assay results reported in PubChem BioAssay (NCATS).
Inconclusive results are not listed. A call without a number means that no potency is given here. Active and inactive are the calls of the source. The call rests on the fitted dose curve; in most records, active means well fitted cell-killing curve with a large enough effect; inconclusive means small, poorly fitted or top-dose-only effect; inactive means no such curve, though single readings can be large or run the other way.

Assay: qHTS of pediatric cancer cell lines to identify multiple opportunities for drug repurposing: Primary screen for Rh41 cells (AID 1347108); further: nearly all actives have a fitted effect of over 70% in size
Conditions: Rh41 rhabdomyosarcoma viability, CellTiter-Glo luminescence, 48 h; series mostly up to 46 µM
From the text: Drug repurposing or repositioning has been offered as a strategy for drug development in oncology programs. This approach has special potential for childhood cancers and other rare or orphan diseases, where the expected return on new drug development has been a disincentive to pharmaceuticals. […] In this project we exploit the poly-pharmacology of drugs to discover new indications via phenotypic screening of a panel of 19 well-characterized cell lines derived from solid tumors seen in children and adolescents. The goal is to identify approved drugs with previously unrecognized anticancer properties that has the potential to reveal new mechanisms and biological processes involved in carcinogenesis or drug resistance. We employed a titration-based paradigm (quantitative high-throughput screening or qHTS), where all compounds were tested at multiple concentrations for their effect on cell viability. Concentration-response curves (CRCs) were derived directly from the primary screen, and both potency and efficacy values were used to identify compounds with robust bioactivity profiles. We screened the NIH Chemical Genomics Center (NCGC) Pharmaceutical Collection (NPC) and Mechanism Interrogation Plate (MIPE) small molecule collections of approved and investigational compounds against these cell lines; and measured metabolically active cells after 48 hours of compound treatment as a proxy for cell viability. […] Assay Submitter: Nathalia J. Martinez, National Center for Advancing Translational Sciences, National Institutes of Health, Rockville, MD, USA; email: natalia.martinez@nih.gov Shen, M et al. Quantitative high-throughput phenotypic screening of pediatric cancer cell lines identifies multiple opportunities for drug repurposing. Oncotarget 2017 Dec 19;9(4):4758-4772. PMID 29435139.
The cells were obtained from University of North Carolina (UNC), Pediatric Preclinical Testing Program (PPT), and Coriell Institute (CI). qHTS cell viability assay: Cells were assayed in growth media at a density of 500-1,000 cells/well. Five microliters of cells were dispensed into 1,536-well, white, solid-bottom, TC-treated plates (Greiner Bio One) using a multidrop dispenser and incubated at 37 degrees C, 5% CO2, under a humidified atmosphere for 5 hours. Twenty-three nanoliters of compounds and controls (neutral control DMSO or positive control bortezomib at final concentration of 2.3 µM) were subsequently transferred by Kalypsys pintool. For primary screens, the MIPE collection was tested at 11-point dilutions (final concentrations range from 0.78 nM to 46 µM) and the NPC collection at 8-point dilutions (final concentrations range from 0.59 nM to 46 µM). Compounds tested in follow-up screens were assayed at 11-point dilutions. Cells were incubated for 48 hours, followed by addition of 3 µL of CellTiter-Glo (Promega). After a 15 min incubation at room temperature, samples were analyzed for luminescence intensity using a ViewLux High-throughput CCD imager equipped with clear filters.
Potency means the concentration at half of the fitted maximal effect.

| Structure (SMILES) | Potency |
| --- | --- |
| Cc1cc(Nc2ncc3c(n2)N(C)C(=O)N(c2cc(NC(=O)c4cccc(C(F)(F)F)c4)ccc2C)C3)n(C)n1 | 743 nM (active) |
| C#C[C@]1(O)CC[C@@H]2[C@@H]3CCc4cc(O)ccc4[C@H]3CC[C@@]21C | 23500 nM (active) |
| Cn1cnc(=N)c2[nH]cnc21 | 469 nM (active) |
| c1cc(CN2CCCNCCNCCCNCC2)ccc1CN1CCCNCCNCCCNCC1 | inactive |
| O=C(O)[C@H](CC(=O)N1C[C@@H]2CCCC[C@H]2C1)Cc1ccccc1 | inactive |
| COC1=C(OC)C(=O)C(CC=C(C)CCC=C(C)CCC=C(C)CCC=C(C)CCC=C(C)CCC=C(C)CCC=C(C)CCC=C(C)CCC=C(C)CCC=C(C)C)=C(C)C1=O | inactive |
| CC(C)NC[C@@H](C(=O)N1CCN(c2ncnc3c2[C@H](C)C[C@H]3O)CC1)c1ccc(Cl)cc1 | 332 nM (active) |
| Nc1nc(=O)n([C@H]2C[C@H](O)[C@@H](CO)O2)cc1F | inactive |
| O=C(Nc1ccc(Oc2ccnc3[nH]ccc23)c(F)c1)c1cccn(-c2ccc(F)cc2)c1=O | inactive |
| Cn1cc(-c2cnn3c(N)c(Br)c([C@H]4CCCNC4)nc23)cn1 | 2350 nM (active) |
| CC[C@@]1([C@@H]2O[C@@H]([C@H]3O[C@@](O)(CO)[C@H](C)C[C@H]3C)C[C@H]2C)CC[C@H]([C@]2(C)CC[C@]3(C[C@H](O)[C@@H](C)[C@@H]([C@@H](C)[C@@H](OC)[C@H](C)C(=O)O)O3)O2)O1 | inactive |
| CON=C(C(=O)N[C@@H]1C(=O)N2C(C(=O)O)=C(CSC(=O)c3ccco3)CS[C@H]12)c1csc(N)n1 | inactive |
| Nc1nc(=O)n([C@H]2CSC(CO)O2)cc1F (stereo not given in full) | inactive |
| CN[C@@H]1C[C@H]2O[C@@](C)([C@H]1OC)n1c3ccccc3c3c4c(c5c6ccccc6n2c5c31)C(=O)N[C@H]4O | 5900 nM (active) |
| CC(C)Oc1ccc(C(=O)N[C@H](CNC(=O)CN(C)C)Cc2ccc(-c3cn4cccc([C@H](C)O)c4n3)cc2)cc1Cl | 1180 nM (active) |
| C[C@](Cc1c[nH]c2ccccc12)(NC(=O)OC1C2CC3CC(C2)CC1C3)C(=O)NC[C@H](NC(=O)CCC(=O)O)c1ccccc1 (stereo not given in full) | inactive |
| Cc1coc2c1C(=O)C(=O)c1c-2ccc2c(C)cccc12 | inactive |
| O=C(CN1C(=O)C2(CCCC2)NC[C@H]1c1cc(F)cc(F)c1)Nc1ccc2c(c1)C[C@@]1(C2)C(=O)Nc2ncccc21 | inactive |
| Nc1ccn(C[C@@H](CO)OCP(=O)(O)O)c(=O)n1 | inactive |
| FC(F)c1nc2ccccc2n1-c1nc(N2CCOCC2)nc(N2CCOCC2)n1 | 1480 nM (active) |

| Structure (SMILES) | Potency |
| --- | --- |
| CCN(CC)Cc1ccc2cc(COC(=O)Nc3ccc(C(=O)NO)cc3)ccc2c1 | 935 nM (active) |
| NC(=O)N1CCC(CC(=O)N2CCC([C@H]3c4ncc(Br)cc4CCc4cc(Cl)cc(Br)c43)CC2)CC1 | 5900 nM (active) |
| CCc1c(O)cc(O)c(C(=O)c2ccc(OCCN3CCOCC3)c(OC)c2)c1CC(=O)N(CCOC)CCOC | 1180 nM (active) |
| COc1ccc(S(=O)(=O)Nc2cccnc2Nc2ccc(O)cc2)cc1 | 187 nM (active) |
| CC(=O)OCC(=O)[C@@]12N=C(C)O[C@H]1C[C@H]1[C@@H]3CCC4=CC(=O)C=C[C@]4(C)[C@@H]3[C@@H](O)C[C@@]12C | inactive |
| C[C@H]1COc2c(N3CCN(C)CC3)c(F)cc3c(=O)c(C(=O)O)cn1c23 | inactive |
| CCN(C(=O)c1c(O)c2c(Cl)cccc2n(C)c1=O)c1ccccc1 | inactive |
| CC[C@H]1OC(=O)[C@H](C)[C@@H](O[C@H]2C[C@@](C)(OC)[C@@H](O)[C@H](C)O2)[C@H](C)[C@@H](O[C@@H]2O[C@@H](C)C[C@H](N(C)C)[C@@H]2O)[C@](C)(O)C[C@@H](C)C(=O)[C@H](C)[C@@H](O)[C@]1(C)O | inactive |
| O=C(O)C=Cc1ccc(Cn2ccnc2)cc1 | inactive |
| COc1ccc2cc([S+]([O-])Cc3ncc(C)c(OC)c3C)nc2c1 | inactive |
| CC(C)[C@H](CO)Nc1nc(Nc2cccc(Cl)c2)c2ncn(C(C)C)c2n1 | 11800 nM (active) |
| CCCc1nc(C(C)(C)O)c(C(=O)O)n1Cc1ccc(-c2ccccc2-c2nn[nH]n2)cc1 | inactive |
| CCS(=O)(=O)Nc1ccc2[nH]c(O)c(C(=Nc3ccc(CN4CCCCC4)cc3)c3ccccc3)c2c1 | 743 nM (active) |
| Cn1cc(CNCC2CCN(c3ncc(C(=O)NO)cn3)CC2)c2ccccc21 | 148 nM (active) |
| O=C(C=CC#Cc1cccc(NS(=O)(=O)c2ccccc2)c1)NO | 2960 nM (active) |
| CC(C)N(CC[C@H](c1ccccc1)c1cc(CO)ccc1O)C(C)C | inactive |
| CCC(C(=O)O)C1CCC(C)C(C(C)C(O)C(C)C(=O)C(CC)C2OC3(C=CC(O)[C@@]4(CC[C@](C)(C5CC[C@@](O)(CC)C(C)O5)O4)O3)C(C)CC2C)O1 (stereo not given in full) | 3720 nM (active) |
| C=CCNc1c(O)cc2c(O)c1C[C@@H](C)C[C@H](OC)[C@@H](O)[C@@H](C)C=C(C)[C@H](OC(N)=O)[C@@H](OC)C=CC=C(C)C(=O)N2 | 2350 nM (active) |
| CN[C@H](CC(C)C)C(=O)N[C@H]1C(=O)N[C@@H](CC(N)=O)C(=O)N[C@@H]2C(=O)N[C@H]3C(=O)N[C@H](C(=O)N[C@H](C(=O)O)c4cc(O)cc(O)c4-c4cc3ccc4O)[C@H](O)c3ccc(c(Cl)c3)Oc3cc2cc(c3O[C@@H]2O[C@H](CO)[C@@H](O)[C@H](O)[C@@H]2O[C@H]2C[C@](C)(N)[C@H](O)[C@H](C)O2)Oc2ccc(cc2Cl)[C@H]1O | inactive |
| C=CC(=O)Nc1cccc(Nc2nc(NC3CCC(N(C)C)CC3)nc3c2ncn3C(C)C)c1 (stereo not given) | 20.9 nM (active) |
